Structures are written as SMILES. Screen size: about 2,400 compounds; about 750 (31%) were called active. Some of the results follow. Values without a mark were called inactive.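 Rule for the calls: active = median signal gain over dofetilide-blocked control wells reaching their mean plus 3 SD, so readout 1 at least 0; inactive = the rest.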 Where a SMILES comes first, the peptide text is derived from it. The star is where a group is joined. Cbz = O=C(OCc1ccccc1)*

The target of the test is Voltage-gated inwardly rectifying potassium channel KCNH2 (Homo sapiens) (UniProt Q12809). The test is described as follows: modulators restoring hERG flux under dofetilide – cell-based, thallium flux, duplicate retest, dofetilide IC70, confirmation (AID 1835). The following applies: hERG cell line, FluxOR thallium flux, dofetilide-blocked; at 10 µM; hits give high values. In general terms: Block of hERG is tested as a sign of cardiac risk.
Sequence of Voltage-gated inwardly rectifying potassium channel KCNH2 (Homo sapiens) (Q12809 whole entry, looked up): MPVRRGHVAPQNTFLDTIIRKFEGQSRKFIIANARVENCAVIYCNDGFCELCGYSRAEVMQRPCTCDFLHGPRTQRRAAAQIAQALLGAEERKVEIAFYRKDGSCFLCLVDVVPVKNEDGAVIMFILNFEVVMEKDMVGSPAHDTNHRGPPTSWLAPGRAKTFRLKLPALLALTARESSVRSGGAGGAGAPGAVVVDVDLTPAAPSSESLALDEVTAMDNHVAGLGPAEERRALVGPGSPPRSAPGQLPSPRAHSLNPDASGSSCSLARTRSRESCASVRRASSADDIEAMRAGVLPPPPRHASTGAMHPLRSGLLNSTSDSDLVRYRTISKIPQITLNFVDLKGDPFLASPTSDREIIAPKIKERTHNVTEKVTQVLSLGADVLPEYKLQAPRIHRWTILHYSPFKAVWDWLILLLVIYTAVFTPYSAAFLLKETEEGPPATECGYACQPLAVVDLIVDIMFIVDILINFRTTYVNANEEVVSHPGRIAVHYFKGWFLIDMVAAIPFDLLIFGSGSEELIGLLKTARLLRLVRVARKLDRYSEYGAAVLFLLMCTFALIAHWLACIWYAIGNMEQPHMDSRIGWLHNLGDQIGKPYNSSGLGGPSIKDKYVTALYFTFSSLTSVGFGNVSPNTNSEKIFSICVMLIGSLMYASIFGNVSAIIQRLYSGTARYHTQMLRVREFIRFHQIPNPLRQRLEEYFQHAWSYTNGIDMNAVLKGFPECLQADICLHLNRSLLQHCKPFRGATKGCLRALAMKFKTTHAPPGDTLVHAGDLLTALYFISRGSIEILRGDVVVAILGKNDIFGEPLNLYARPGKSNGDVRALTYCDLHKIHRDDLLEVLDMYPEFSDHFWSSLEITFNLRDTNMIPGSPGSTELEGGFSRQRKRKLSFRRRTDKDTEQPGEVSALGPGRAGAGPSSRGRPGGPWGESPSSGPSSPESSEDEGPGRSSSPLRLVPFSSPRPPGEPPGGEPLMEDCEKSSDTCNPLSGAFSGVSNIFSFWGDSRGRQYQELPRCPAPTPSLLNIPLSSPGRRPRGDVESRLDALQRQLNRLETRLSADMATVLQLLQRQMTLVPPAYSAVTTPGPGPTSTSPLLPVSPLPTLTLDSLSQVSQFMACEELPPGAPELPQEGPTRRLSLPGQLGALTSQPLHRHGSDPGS
Turning to `Fc1ccccc1NC(=S)N/N=C/c1ccccc1Br`, the activity increase over dofetilide control, less the hit threshold is -20%. With `CCOC(=O)C1CCN(C(=O)CCS(=O)(=O)c2ccc3c(c2)CCN3C(=O)CC)CC1`, the activity increase over dofetilide control, less the hit threshold is -17%.

With `Oc1ccc(Br)cc1-c1n[nH]c(=S)n1Cc1ccccc1`, the activity increase over dofetilide control, less the hit threshold was -17%.

In the case of `CCOc1ccc(C(=O)Nc2ccccc2C(=O)O)cc1`, the activity increase over dofetilide control, less the hit threshold was 3% (active). As to `CCOC(=O)c1c(NC(=O)CN2CCN(C(=O)c3ccco3)CC2)sc2c1CCCC2`, the activity increase over dofetilide control, less the hit threshold is 7% (active). `O=C(CSc1ncnc2c1cnn2-c1ccc(Cl)cc1)NCc1ccc2c(c1)OCO2`: the activity increase over dofetilide control, less the hit threshold was -2%. To `COC(=O)Cn1c(=O)c(=O)n(CC(=O)OC)c2ccccc21` belongs -15%; to `Oc1c(N=NC(=S)Nc2ccccc2F)c2ccccc2n1Cc1ccccc1Cl`, -2%. As to `O=C(CSc1nc2ccc(NC(=O)c3ccccc3C(=O)O)cc2s1)Nc1c(Cl)cccc1Cl`, the activity increase over dofetilide control, less the hit threshold was 0%. To `COc1cc(NC(=O)c2ccccc2OCc2ccccc2)cc(OC)c1OC` belongs -16%; to `Cc1ccc(OCC(=O)NC(=S)Nc2ccc(Br)cn2)cc1`, 13% (active); to `COc1cc(NC(=O)c2ccc3c(c2)OCO3)ccc1NC(=O)c1cccs1`, -22%.

As for `CC(C)(C)n1nnnc1C(c1cc2cc3c(cc2[nH]c1=O)OCCO3)N1CCSCC1` (stereo unspecified), the activity increase over dofetilide control, less the hit threshold is -11%. To `CON/C=N/C(=S)Nc1ncc(C(F)(F)F)cc1Cl` belongs 65% (active).

For the compound `CCOC(=O)c1c(NS(C)(=O)=O)sc2c1CCC(C)C2` (stereo unspecified), the activity increase over dofetilide control, less the hit threshold was 21% (active). For `COc1ccccc1CNC(=O)COC(=O)c1ccccn1` the value was -13%; for `O=C(NC1CCCC1)C(c1ccncc1)N(C(=O)Cn1nnc(-c2ccccc2F)n1)c1cccc(F)c1` (stereo unspecified), -14%; for `CCc1nnc(NC(=O)C2CCCCN2S(=O)(=O)c2ccccc2)s1` (stereo unspecified), -16%.

Regarding `O=[N+]([O-])c1ccccc1OCCNCc1ccccc1`, the activity increase over dofetilide control, less the hit threshold was 9% (active).

With `COC(=O)c1c(NS(=O)(=O)Cc2ccccc2)sc2c1CCCC2`, the activity increase over dofetilide control, less the hit threshold is 31% (active). For the compound `Cn1c(=O)[nH]c(=O)c2c1nc(CN1CCN(c3ccccc3F)CC1)n2CCCc1ccccc1`, the activity increase over dofetilide control, less the hit threshold was -7%. Turning to `O=C(CN(C(=O)CNS(=O)(=O)c1ccc(F)cc1)c1cccc(F)c1)NCC1CCCO1` (stereo unspecified), the activity increase over dofetilide control, less the hit threshold was -17%.

Take `O=C(Nc1ccc(Oc2cccnc2)cc1)c1cccc([N+](=O)[O-])c1`: the activity increase over dofetilide control, less the hit threshold is -6%. To `Cc1ccccc1C(=O)NC(=S)Nc1sc2c(c1C#N)CCC(C)C2` (stereo unspecified) belongs -13%. For `COc1ccc(COC(=O)C2CCN(S(=O)(=O)c3cccs3)CC2)cc1` the value was -27%; for `CC(C)C(O)(C#CCN1CCCC1)c1ccccc1` (stereo unspecified), -16%. As to `CC(C)CN1C(=O)/C(=C/c2ccco2)NC1=S`, the activity increase over dofetilide control, less the hit threshold was -26%. Turning to `O=C(N/C(=C/c1ccc2c(c1)OCO2)C(=O)N1CCOCC1)c1cccs1`, the activity increase over dofetilide control, less the hit threshold is -18%. For `O=c1cc(CN2CCN(S(=O)(=O)c3ccc4c(c3)OCCO4)CC2)c2ccc(O)cc2o1`, the activity increase over dofetilide control, less the hit threshold is -5%. Turning to `COc1ccc(NC(=S)NC(NC(=O)c2cccc3ccccc23)C(Cl)(Cl)Cl)c([N+](=O)[O-])c1` (stereo unspecified), the activity increase over dofetilide control, less the hit threshold is -23%. `Cn1cnnc1SCC(=O)NCc1ccccc1`: the activity increase over dofetilide control, less the hit threshold was -20%. For `COc1ccc(/C=N/NC(=O)C(=O)N2CCCC2)cc1` the value was -4%. For the compound `COc1cc(CCC(=O)NNC(=O)c2ccc(C)cc2)cc(OC)c1OC`, the activity increase over dofetilide control, less the hit threshold was -3%. For the compound `CC(=O)Nc1nc2c(F)cccc2s1`, the activity increase over dofetilide control, less the hit threshold was -15%. For `Cc1ccc(C)c(NC(=S)NNC(=O)c2csc3c2CCC(C)C3)c1` (stereo unspecified) the value was 9% (active); for `CC(C)c1ccc(CNc2nc3nc4c(c(=O)n3[nH]2)CCC4)cc1`, -6%; for `O=C(N/N=C/c1cc([N+](=O)[O-])ccc1O)c1ccc(COc2ccc3c(c2)CCC3)o1`, -10%. For `Cc1ccc(OC(=O)c2sc3ncn(C)c(=O)c3c2C)cc1` the value was -18%; for `CCC(C)(C(=O)NC1CCCC1)N(C(=O)c1ccccn1)c1ccccc1` (stereo unspecified), -17%. Regarding `Fc1cccc(/C=N/Nc2ccc3ccccc3n2)c1`, the activity increase over dofetilide control, less the hit threshold is -7%. To `COc1cc(S(=O)(=O)Nc2c(C)cc(C)cc2C)ccc1Cl` belongs -10%. To `CCc1ccc(NC(=S)NC(=O)c2c(-c3ccccc3Cl)noc2C)cc1` belongs -2%; to `O=C1CSC(=S)N1/N=C/c1cc(Br)ccc1O`, 7% (active); to `O=C(NC(=S)Nc1cccnc1)c1cc2ccccc2o1`, 21% (active). On to `COC(=O)c1c(NC(=O)c2ccco2)sc2c1C(C(=O)OC)CC2` (stereo unspecified), for which the activity increase over dofetilide control, less the hit threshold is -18%. On to `CCN(c1ccccc1)S(=O)(=O)c1ccc(NC(=S)NC(=O)c2ccc(Br)o2)cc1`, for which the activity increase over dofetilide control, less the hit threshold was 20% (active).

With `Nc1ccc2nc(-c3cccs3)[nH]c2c1`, the activity increase over dofetilide control, less the hit threshold was -10%. On to `CC(C)c1cccc(C(C)C)c1NC(=O)COC(=O)[C@H](C)NC(N)=O`, for which the activity increase over dofetilide control, less the hit threshold is -11%. Regarding `COc1ccc(C(=O)CC(=O)C(=O)Nc2ccc(C)cc2Cl)cc1`, the activity increase over dofetilide control, less the hit threshold was 35% (active). For `COc1ccc(NC(=O)c2onc(C)c2Cl)cc1` the value was -10%; for `CC(NC(=O)NC1CCCCC1)c1ccccc1` (stereo unspecified), 9% (active); for `COC(=O)c1c(NC(=O)CN2CCOCC2)sc2c1CCC(C)C2` (stereo unspecified), -13%. As for `Cc1nnc(NC(=O)C2CCCN(S(=O)(=O)c3ccccc3C(F)(F)F)C2)s1` (stereo unspecified), the activity increase over dofetilide control, less the hit threshold was 4% (active). Turning to `COC(=O)n1c(=S)oc2cc(Cl)ccc21`, the activity increase over dofetilide control, less the hit threshold is -13%. For `Cc1cccc(-n2c(=S)[nH]c3sc4c(c3c2=O)CCc2ccccc2-4)c1` the value was -6%. To `O=C(NCCCN1CCOCC1)c1ccc(CS(=O)(=O)Cc2ccccc2Cl)o1` belongs -11%; to `Cc1ccc(CNS(=O)(=O)c2cc3c4c(c2)CCN4C(=O)CC3)cc1`, -9%. To `Nc1nc2c(s1)CCc1c-2cnn1-c1ccccc1` belongs -46%; to `COC(=O)CSc1nc2c(c(-c3ccc(C)o3)c1C#N)CCCC2`, -18%. Consider `O=C(Nc1nnc(-c2ccc3c(c2)CCCC3)o1)c1ccc(Cl)cc1Cl`, for which the activity increase over dofetilide control, less the hit threshold was 9% (active).

For `Cc1c(OC(C(=O)O)c2ccccc2)ccc2c(-c3ccccc3)cc(=O)oc12` (stereo unspecified), the activity increase over dofetilide control, less the hit threshold was -3%. Consider `c1ccc(CCCNc2ncnc3nc[nH]c23)cc1`, for which the activity increase over dofetilide control, less the hit threshold was 11% (active). With `Cc1ccc(NC(=O)CN2C(=O)N/C(=C/c3ccccc3OCc3cccc(C(=O)O)c3)C2=O)cc1`, the activity increase over dofetilide control, less the hit threshold was -16%. `COc1cc(C2NC(=O)NC(O)(C(F)(F)F)C2C(C)=O)cc(OC)c1OC` (stereo unspecified): the activity increase over dofetilide control, less the hit threshold is -17%. For `Cn1nnnc1SCC(=O)NC1CCCc2ccccc21` (stereo unspecified) the value was -21%. For `O=C(NNc1c(F)c(F)cc(F)c1F)c1cc2ccccc2oc1=O` the value was -20%. In the case of `CC(=O)Cn1c(=O)c2c(nc3n2CCCN3Cc2ccccc2)n(C)c1=O`, the activity increase over dofetilide control, less the hit threshold was -13%. For `CCCCCN(C(=O)CCC(=O)OCC(=O)N(C)C1CCCCC1)c1c(N)n(CCCC)c(=O)[nH]c1=O` the value was -12%; for `COc1cccc2sc(Nc3nc(-c4ccccn4)cs3)nc12`, -19%. Turning to `CCNC(=S)N/N=C1\C(=O)c2cccc3cccc1c23`, the activity increase over dofetilide control, less the hit threshold is 9% (active). To `Cc1cccc(Cn2c(O)c(N=NC(=S)Nc3ccccc3F)c3ccccc32)c1` belongs 4% (active).

For `O=C(NC(=S)Nc1ccccc1F)c1ccc(Br)o1`, the activity increase over dofetilide control, less the hit threshold is 43% (active).

With `Cc1cc(N2C(=O)C(O)=C(C(=O)c3cccs3)C2c2ccccc2)no1` (stereo unspecified), the activity increase over dofetilide control, less the hit threshold is -11%.

Regarding `O=C(COc1ccccc1)NC(=S)N1CCc2ccccc21`, the activity increase over dofetilide control, less the hit threshold was 3% (active). Regarding `Cc1ccc(/C(O)=C/C(=O)C(=O)NC23CC4CC(CC(C4)C2)C3)cc1`, the activity increase over dofetilide control, less the hit threshold was 10% (active). To `O=c1c(-c2ccc(Cl)cc2)[n+]([O-])c2ccccc2n1O` belongs 64% (active); to `O=C(OCc1ccc(F)cc1)c1cc(S(=O)(=O)N2CCCCC2)ccc1N1CCOCC1`, -21%; to `Cc1c(OC(C)C(=O)NCCN2CCOCC2)ccc2c3c(c(=O)oc12)CCC3` (stereo unspecified), 3% (active). For the compound `CC1(C)Cc2c(ccc3ccccc23)C2=C(C(=O)N3CCCC3)C(=O)C(=O)N21`, the activity increase over dofetilide control, less the hit threshold was -16%. For `Cc1cccc(C(=O)NC(=S)NNC(=O)c2ccc(Cl)cc2)c1` the value was -10%. For `CCOC(=O)C1CCCN(C(=O)CN2C(=O)c3ccccc3C2=O)C1` (stereo unspecified) the value was -20%; for `Cc1ccc(S(=O)(=O)n2cnc3ccccc32)c(C)c1`, -13%; for `O=C(N1CCOCC1)N1CCC(n2nnc3ccccc32)CC1`, -8%. For the compound `C[C@@H]1CCCCCCCCCCC1=O`, the activity increase over dofetilide control, less the hit threshold is -15%. To `Cc1ccccc1NC(=O)CN1C(=O)S/C(=C\c2ccc(-c3cc(C(=O)O)ccc3C)o2)C1=O` belongs -3%; to `C=CCNC(=O)CC(=O)N/N=C/c1cccs1`, 0%. `COc1cccc(CN=c2c([N+](=O)[O-])nn(-c3ccccc3C)n2O)c1`: the activity increase over dofetilide control, less the hit threshold is -15%. For `S=C(Nc1ccc(Cl)cc1)c1nc2ccccc2s1` the value was 46% (active); for `Cc1ccc(C(=O)Nc2sc3c(c2C(=O)O)CCCCC3)o1`, -22%. For `Cc1cc(C)nc(SCc2nnc(SCC(=O)Nc3nc(-c4ccccc4)cs3)n2-c2ccccc2)n1` the value was -19%; for `CN(C1=C(NC(=O)c2ccccc2)C(=O)c2ccccc2C1=O)C1CCS(=O)(=O)C1` (stereo unspecified), -4%; for `Cc1ccc(S(=O)(=O)N2CCOCC2)cc1NC(=O)COC(=O)c1cccnc1Cl`, -15%. In the case of `COC(=O)c1sccc1NS(=O)(=O)c1ccc(F)cc1F`, the activity increase over dofetilide control, less the hit threshold is 2% (active). With `COc1ccc2[nH]c3c(=O)n(CCN4CCOCC4)cnc3c2c1`, the activity increase over dofetilide control, less the hit threshold is -14%.

For the compound `COc1cc(Br)cc(/C=N/NC(=O)Cc2ccccc2)c1O`, the activity increase over dofetilide control, less the hit threshold was -9%. To `CCOc1ccc(NC(=S)NS(=O)(=O)c2cc(Br)ccc2OCC)cc1` belongs 37% (active). As for `COc1ccc(-c2nc(=S)c3ccc4ccccc4c3[nH]2)cc1`, the activity increase over dofetilide control, less the hit threshold is 76% (active).

For the compound `CC(=O)Nc1ccccc1C(=O)C(=O)Nc1ccc(Cl)cc1`, the activity increase over dofetilide control, less the hit threshold is -3%. Turning to `O=[N+]([O-])c1ccc(Cl)c(/C=N/Nc2nc(N3CCOCC3)nc(N3CCOCC3)n2)c1`, the activity increase over dofetilide control, less the hit threshold was -18%. To `O=C(NC(=S)Nc1cccc(Cl)c1N1CCOCC1)c1cccs1` belongs -5%; to `CCC(C)C(NC(=O)C(C)NC(=O)CNC(=O)CNC(=O)OCc1ccccc1)C(=O)OC` (stereo unspecified) (Cbz-GGAI-OMe; configuration not given here), -22%.

Source of the values: PubChem BioAssay AID1835 (Johns Hopkins Ion Channel Center, 2009).
